The whole screen tested about 310,000 compounds, of which about 3,300 (1.1%) were called active.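 How the source made its calls: active means B-score under library mean minus 3 SD, initial fluorescence not abnormally high, positive integrated signal ratio; inactive means the rest.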 Many of the other results were omitted from the sample, so actives are more common in it than they were.
Each compound was assayed against Short transient receptor potential channel 6 (Mus musculus) (UniProt Q61143) (assay: mouse TRPC6 channel inhibitors, primary screen, cell-based, HEK293, membrane potential dye (AID 2553;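 on B-score: B-score derived from integrated fluorescence ratio over the kinetic read; more negative B-score means stronger inhibition of depolarization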)). Conditions: ACh-evoked depolarization, at 10 µM; active compounds read low.
Short transient receptor potential channel 6 (Mus musculus), sequence (Q61143 whole entry, looked up): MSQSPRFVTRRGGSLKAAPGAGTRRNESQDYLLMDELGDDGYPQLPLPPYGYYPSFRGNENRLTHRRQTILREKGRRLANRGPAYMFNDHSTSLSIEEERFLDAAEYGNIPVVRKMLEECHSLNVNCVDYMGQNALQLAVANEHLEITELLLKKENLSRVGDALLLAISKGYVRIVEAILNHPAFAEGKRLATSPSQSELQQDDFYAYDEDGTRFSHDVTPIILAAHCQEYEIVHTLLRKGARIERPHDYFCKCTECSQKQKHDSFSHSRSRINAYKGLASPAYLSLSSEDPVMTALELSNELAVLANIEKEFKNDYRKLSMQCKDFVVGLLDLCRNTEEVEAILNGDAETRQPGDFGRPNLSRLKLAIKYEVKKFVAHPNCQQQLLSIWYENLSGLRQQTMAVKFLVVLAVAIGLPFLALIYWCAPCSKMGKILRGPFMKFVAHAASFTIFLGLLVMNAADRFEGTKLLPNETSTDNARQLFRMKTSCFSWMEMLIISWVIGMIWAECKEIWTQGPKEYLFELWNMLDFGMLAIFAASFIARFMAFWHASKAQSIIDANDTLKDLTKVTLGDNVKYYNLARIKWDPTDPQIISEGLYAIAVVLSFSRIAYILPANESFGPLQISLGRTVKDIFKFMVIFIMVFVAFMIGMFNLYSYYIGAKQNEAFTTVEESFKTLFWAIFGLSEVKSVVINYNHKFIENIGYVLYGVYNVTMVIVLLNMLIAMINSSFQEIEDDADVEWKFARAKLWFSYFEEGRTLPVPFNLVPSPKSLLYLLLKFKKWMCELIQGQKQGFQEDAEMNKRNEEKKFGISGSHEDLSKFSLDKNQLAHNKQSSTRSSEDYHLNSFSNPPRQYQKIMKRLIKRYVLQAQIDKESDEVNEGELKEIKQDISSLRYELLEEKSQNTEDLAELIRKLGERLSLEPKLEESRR

Row | SMILES | B-score
1 | CN(N)c1nc(N2CCCC2)nc(N2CCCC2)n1 | inactive
2 | CC1CN(C(=O)c2cc(COc3c(F)cccc3F)on2)CCN1C (stereo not drawn) | inactive
3 | COc1ccc(CN2C3CCCC2CC(NC(=O)c2cccc(F)c2)C3)cc1 (stereo not drawn) | inactive
4 | CC1CCCN(CC(=O)Nc2cc(Cl)ccc2Oc2ccccc2)C1 (stereo not drawn) | inactive
5 | O=[N+]([O-])c1ccccc1Nc1ccc(O)cc1 | -5.49 (active)
6 | Cc1ccc2c(c1)C1CN(C)CCC1N2C(=S)Nc1ccc(Cl)cc1Cl (stereo not drawn) | -5.46 (active)
7 | COc1nc(N=C(N)N)nc2c(C)cccc12 | inactive
8 | CC(Sc1nnc(CNC(=O)c2ccccc2F)n1C)C(=O)Nc1nccs1 (stereo not drawn) | inactive
9 | COc1ccc(NC(=O)CN(C)C(=O)c2ccc(NC3CC3)c([N+](=O)[O-])c2)cc1 | inactive
10 | CCCc1cc(=O)oc2c(C)c(OC(C)C(=O)NCC(O)c3ccccc3)ccc12 (stereo not drawn) | inactive
11 | Fc1c(F)c(C(F)(F)F)c(F)c(F)c1N1CCN(c2ccc3nnc(C(F)(F)F)n3n2)CC1 | inactive
12 | COc1ccc(CNC(=O)CN2CCC(n3nnc4cc(F)ccc43)CC2)cc1 | inactive
13 | CCOC(=O)N1CCC(NC(=O)CN2C(=O)COc3ccc(C(C)(C)C)cc32)CC1 | -7.85 (active)
14 | Cc1ccc2nc(Nc3ccccc3)cc(C)c2c1 | inactive
15 | O=S(=O)(c1ccc(F)cc1)N1CCN=C1SCc1cccc(F)c1 | inactive
16 | O=C(CN1C(=O)S/C(=C\c2ccccc2F)C1=O)NCCCn1ccnc1 | inactive
17 | Cc1cccc(NC(=S)Nc2ccc(Br)cc2)c1 | inactive
18 | CC(=O)OC(COc1ccc(F)cc1)Cn1cnc2ccccc21 (stereo not drawn) | inactive
19 | CCc1ccc(NC(=O)Cn2nc(C)c([N+](=O)[O-])c2C)cc1 | inactive
20 | Cc1cc(=O)[nH]c(SCc2ccc(Cl)cc2)n1 | inactive
21 | CCN1CCN(c2c(Cl)cccc2NC(=O)c2ccc(Br)o2)CC1 | -12.2 (active)
22 | O=C(NC1C2CC3CC(C2)CC1C3)c1ccc(N2CCNCC2)c([N+](=O)[O-])c1 (stereo not drawn) | -6.41 (active)
23 | O=C(Cn1cc(-c2nnnn2-c2ccc(Cl)cc2)c(=O)c2ccccc21)c1ccccc1 | inactive
24 | CCOC(=O)c1sc(N(Cc2ccccc2)C(=O)CN2C(=O)CN(C)C2=O)nc1C | inactive
25 | Cc1cc(Cl)ccc1C(=O)C1CCCN(C(=O)c2nonc2C)C1 (stereo not drawn) | inactive

Row | SMILES | B-score
26 | COc1ccc(/C=C/CN2CCCC(C(=O)c3cc(F)ccc3F)C2)cc1 (stereo not drawn) | inactive
27 | COc1ccc(CNC(=O)C(=O)NCC2OCCN2C(=O)c2ccc(OC)cc2)cc1 (stereo not drawn) | inactive
28 | COc1cc(OC)cc(C(=O)NCCCn2ccnc2)c1 | inactive
29 | CC1(C)Cc2c(sc3nc4n(c(=N)c23)CCCCC4)CO1 | inactive
30 | O=C(c1ccc(-n2cnnn2)cc1)N1CCN(C(c2ccccc2)c2ccccc2)CC1 | -5.27 (active)
31 | O=C1c2ccccc2C(=O)c2c1cccc2N1CCN(C/C=C/c2ccccc2)CC1 | inactive
32 | Cc1ccc(NC(=S)N(CCCN2CCCC2)Cc2cccn2Cc2ccc(Cl)cc2)cc1 | -5.03 (active)
33 | OCCC1CN(Cc2ccc3nsnc3c2)CCN1C1CCCC1 (stereo not drawn) | -6.69 (active)
34 | COc1cc([N+](=O)[O-])cc([N+](=O)[O-])c1NC(=O)N1CCOCC1 | inactive
35 | O=C(NCc1ccc(Cl)cc1)NCc1ccc(Cl)cc1 | inactive
36 | O=[N+]([O-])c1ccccc1/C=C/CN1CCCC(CO)C1 (stereo not drawn) | inactive
37 | Cc1nc(NCCN)c(C#N)c2c1COC(C)(C)C2 | inactive
38 | CC1=NN(c2ccccc2)C(=O)C1C(=O)c1ccc([N+](=O)[O-])cc1 (stereo not drawn) | inactive
39 | CC(NC(=O)c1ccc(N2CCNCC2)c([N+](=O)[O-])c1)C12CC3CC(CC(C3)C1)C2 (stereo not drawn) | inactive
40 | CCCC(=O)Nc1ccc(Cl)c(NC(=O)c2ccc(Br)o2)c1 | inactive
41 | O=C(CN1C(=O)S/C(=C\c2ccccc2Cl)C1=O)NC1C=CS(=O)(=O)C1 (stereo not drawn) | inactive
42 | CCOC(=O)CNC(=O)N1c2ccccc2Sc2ccccc21 | inactive
43 | COc1ccc(CC(=O)Nc2sc(Cc3ccccc3)c(C)c2C(N)=O)cc1 | -7.08 (active)
44 | NC(=O)c1cc2ccccc2o/c1=N/NC(=O)c1cccc(F)c1 | inactive
45 | CCOc1ccc2nc(NC(=O)c3cc([N+](=O)[O-])ccc3N3CCOCC3)sc2c1 | inactive
46 | O=C(NCCN1CCOCC1)c1ccc2c(c1)N(Cc1ccc(Cl)cc1)CCS2 | inactive
47 | Cc1cccc(NC(=S)Nc2ccc(Cl)c(Cl)c2)c1 | inactive
48 | COc1ccc(-c2nonc2NC(=O)c2oc3ccc(F)cc3c2C)cc1OC | inactive
49 | Cc1cc(C)c(S(=O)(=O)NCCCN2CCOCC2)cc1Br | inactive
50 | CCc1ccc(N(C(=O)c2csnn2)C(C(=O)NC2CCCCC2)c2cccnc2)cc1 (stereo not drawn) | inactive

Row | SMILES | B-score
51 | CCc1ccc2nc(N(CCCN(C)C)C(=O)c3ccc4c(c3)OCCO4)sc2c1 | -6.22 (active)
52 | O=C(O)CCCCCNc1ncnc2ccc(Br)cc12 | inactive
53 | O=C(Nc1ccccc1-c1nc2ccccc2[nH]c1=O)c1cccs1 | inactive
54 | O=C(NCc1ccccc1)C1C(=O)N(Cc2ccccc2)C(=O)C1C1(O)CCCC1 (stereo not drawn) | inactive
55 | O=C(CN1CCN(C(=O)C2CCCO2)CC1)Nc1c(Cl)cccc1Cl (stereo not drawn) | inactive
56 | O=C1N(c2ccc(Cl)cc2)C(c2ccc(Cl)cc2)N2CCCN12 (stereo not drawn) | inactive
57 | COC(=O)c1ccc(OC(=O)c2cnccn2)cc1 | inactive
58 | COC(=O)c1ccccc1NC(=O)C1CCN(S(=O)(=O)c2cc(OC)ccc2OC)CC1 | -5.1 (active)
59 | CS(=O)(=O)N1CCN(c2ccc(C(=O)NC3C4CC5CC(C4)CC3C5)cc2[N+](=O)[O-])CC1 (stereo not drawn) | inactive
60 | Cc1ccccc1C(OCCN(C)C)C1CCCCC1 (stereo not drawn) | inactive
61 | COc1ccc(OC)c(C(=O)c2ccc(C(=O)N3CCN(Cc4csc(C)n4)CC3)cc2)c1 | inactive
62 | Cc1ccc(NC(=O)COC(=O)CNC(=O)c2ccc(Cl)cc2Cl)cc1S(=O)(=O)N1CCOCC1 | inactive
63 | Cc1ccc(OCCOc2cccc(/C=N/NC(N)=O)c2)cc1 | inactive
64 | O=C(COC(=O)CC1CC2CCC1C2)NC(=O)NC1CCCC1 (stereo not drawn) | inactive
65 | O=S(=O)(Nc1ccccc1Br)c1cccs1 | inactive
66 | CC(NC(=S)Nc1ccc(OC(F)F)cc1)c1ccc(F)cc1 (stereo not drawn) | -5.09 (active)
67 | O=C(CSc1nc2ccccc2[nH]1)N/N=C/C=C\c1ccccc1[N+](=O)[O-] | inactive
68 | Cc1ccc(SCC(=O)NNC(=O)c2ccc(S(C)(=O)=O)cc2)cc1 | inactive
69 | Cc1cc(C)c2nc3nc(C)cc(C)c3c(N)c2c1 | -5.04 (active)
70 | CCC(C)(C)c1ccc(OCC(=O)N(C)C)c(C(C)(C)CC)c1 | inactive
71 | Cc1c(C(=O)c2cccc([N+](=O)[O-])c2)c2ccccn2c1CCC#N | inactive
72 | Cn1c(=NC(=O)c2cnccn2)sc2ccccc21 | -6.66 (active)
73 | CC(C)(C)c1ccc(C(=O)NCc2nnc(SCC(=O)N3CCCc4ccccc43)n2-c2ccccc2)cc1 | inactive
